Assay outcomes from PubChem.
DUX4 inh – blocks DUX4-driven transcriptional activation | AID 1224904 | hit rate 0.8% among 37,000 | 293T-iDUX4 ZSCAN4-Gaussia luciferase reporter, 24 h; stronger effect = lower value | activity change, negative = inhibition, % (concentration not given with the values);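 active = mean inhibition of at least 10% in the main channel, exceeding the control channel by a set limit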;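 note: 0% = median of neutral control wells and -100% = median of positive control wells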
An asterisk follows results filed as active. The list is a sample of the results.

SMILES | DUX4 inh
O=C(C[C@H]1C[C@@H]2c3cc(NC(=O)CC4CC4)ccc3O[C@@H]2[C@@H](CO)O1)NCCc1ccccc1 | -3.1
C[C@@H]1CCCCO[C@H](CN(C)C(=O)c2ccncc2)[C@H](C)CN([C@H](C)CO)C(=O)c2cc(NS(=O)(=O)c3cn(C)cn3)ccc2O1 | -1.5
COc1ccc(NC(=O)N2C[C@@H](O)COC[C@@H]3O[C@H](CC(=O)N4CCCCC4)CC[C@H]32)cc1 | 0.5
CNC[C@@H]1Oc2cc(-c3ccc(C(=O)N(C)C)cc3)ccc2S(=O)(=O)N([C@@H](C)CO)C[C@H]1C | 3.1
O=C(C[C@H]1C[C@H]2c3cc(NC(=O)Nc4ccc(C(F)(F)F)cc4)ccc3O[C@H]2[C@@H](CO)O1)NCc1ccc(Cl)cc1 | -3.8
O=C(C[C@@H]1C[C@@H]2c3cc(NC(=O)Nc4ccc(C(F)(F)F)cc4)ccc3O[C@@H]2[C@@H](CO)O1)NCc1ccc2c(c1)OCO2 | -7.1
COCC(=O)NC[C@@H]1[C@@H](c2ccc(-c3ccccc3)cc2)[C@H](CO)N1C(C)=O | 1.7
O=C(O)C[C@@H]1CC[C@@H](NC(=O)CCN2CCCCC2)[C@H](CO)O1 | 0.1
O=C(Nc1ccc2c(c1)[C@H]1C[C@@H](CC(=O)N3CCc4ccccc4C3)O[C@H](CO)[C@H]1O2)c1cccnc1 | -3.3
COc1ccc(C(=O)Nc2ccc3c(c2)C(=O)N(C)[C@H]2CC[C@@H](CC(=O)NCC4CC4)O[C@H]2CO3)cc1 | -1.9
